hiPSC survival – increases survival of single human iPS cells; survival enhancement, % at 20 µM; 360,000 compounds, 0.044% hits; hiPSC single-cell survival, ATPlite luminescence; 100% = ROCK inhibitor wells, 0% = DMSO; in the data active = survival enhancement above about 18%;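 note: cells exposed to compounds for 16 hours before the ATP read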
DAGLB inhibitor – blocks human DAGLB lipase activity; HEK293T DAGLB membrane lysate, EnzChek fluorogenic substrate; inhibition, % at 5.17 µM; 340,000 compounds, 0.059% hits; AID 504411; in the data active = inhibition above about 34%
HDAC3 inhib – human HDAC3 inhibition; O15379; recombinant HDAC3, fluorogenic peptide/trypsin coupled, fluorescence; inhibition, % at 8.3 µM; 320,000 compounds, 0.15% hits; in the data active = inhibition above about 26%, passing the limit was not always enough; inconclusive = no clear call, values can overlap the other calls
LANA-H2A inh – blocks KSHV LANA binding to histone H2A/H2B; Q9QR71; cell-free LANA-H2A/H2B peptide, fluorescence polarization; inhibition, % (concentration not given with the values); 320,000 compounds, 0.6% hits; in the data active = inhibition mostly above about 10%, no sharp cut-off; inactive = mostly below about 6.7%
DAGLB inh conf – DAGLB (human) inhibition, confirmation screen; shares compounds with DAGLB inhibitor; HEK293T DAGLB membrane lysate, EnzChek fluorogenic substrate; inhibition, % at 5.17 µM; 190 compounds, 73% hits;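 active = mean inhibition over triplicate wells above a set limit taken from the primary lipase screen, cut at about 34% in these data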
Of the large screens only hits and unclear results are named; the others gave an inactive call (follow-up assays come after a bar, where shown); ! = not active in a repeat. Shown are actives, neighbours in structure and some others; about 0.79% of the full set was active somewhere.

COc1cc(CCC(N)c2cccc(O)c2)cc(OC)c1OC (stereo unspecified)	none (no result: HDAC3 inhib, LANA-H2A inh)
N#C/C(=N\Nc1ccc([N+](=O)[O-])cc1)C(N)=S	DAGLB inhibitor 38 | DAGLB inh conf inactive
CC1=NN(c2ccc(Cl)cc2)C(=O)/C1=C\c1cccn1-c1ccc(S(N)(=O)=O)cc1	DAGLB inhibitor 36 | DAGLB inh conf inactive
O=Nc1c(-c2c(O)[nH]c3cc(Br)ccc23)[nH]c2ccccc12	DAGLB inhibitor 47 | DAGLB inh conf 59
Cc1cc(C)nc(SC2CC(=O)N(c3ccc(Cl)cc3)C2=O)n1 (stereo unspecified)	none
CN1c2ccc([N+](=O)[O-])cc2N(C)C1(C)c1ccccc1 (stereo unspecified)	DAGLB inhibitor 37 | DAGLB inh conf inactive
S=c1cnc2ccccc2[nH]1	none
Nc1nc(-c2ccccc2)c(N=Nc2ccccc2Cl)s1	DAGLB inhibitor 65 | DAGLB inh conf 91
O=C(OCn1ncc(Br)c(Br)c1=O)c1ccc(F)cc1	none
Cc1cc(N(CCO)CCO)ccc1N=Nc1cc(F)ccc1F	DAGLB inhibitor 43 | DAGLB inh conf 45
COc1ccc(C(=O)CSc2nc(C)cc(=O)[nH]2)cc1	none
O=C(NCc1ccc(F)cc1)C1CCN(S(=O)(=O)c2cccc3nonc23)CC1	none
COc1cc(/C=C2/C(=O)NN(c3ccc(Cl)c(Cl)c3)C2=O)cc([N+](=O)[O-])c1O	DAGLB inhibitor 38 (no result: HDAC3 inhib) | DAGLB inh conf 50
Cc1ccc2c(c1)NC(=O)c1cccnc1N2	none
O=c1cc2oc3cc(O)c(O)cc3c(-c3ccccc3[N+](=O)[O-])c-2cc1O	DAGLB inhibitor 43 | DAGLB inh conf inactive
CC1CC(C)CN(C(=O)COC(=O)CN2C(=O)c3ccccc3C2=O)C1 (stereo unspecified)	none
C#Cc1ccc([C@H]2C=C(C(=O)O)O[C@@H](OCCCCO)C2)cc1	none
Nc1c(S(=O)(=O)O)cc(NC(=O)c2ccccc2)c2c1C(=O)c1ccccc1C2=O	DAGLB inhibitor 61 | DAGLB inh conf 72
O=C1c2cccc(Cl)c2C(=O)c2c1cccc2N1CCCC1	DAGLB inhibitor 44 | DAGLB inh conf 64
CNc1ccc(N=Nc2cccc3ncccc23)cc1	DAGLB inhibitor 34 (no result: HDAC3 inhib, LANA-H2A inh) | DAGLB inh conf 56
CC1CC(C)CN(C(=O)c2ccc3c(c2NCCO)C(=O)c2ccccc2C3=O)C1 (stereo unspecified)	DAGLB inhibitor 44 | DAGLB inh conf 63
O=C(O)c1cc(N=Nc2c(O)ccc3ccccc23)cc(C(=O)O)c1	none (no result: HDAC3 inhib, LANA-H2A inh)
NC(=O)CC(NC(=O)c1ccc(Br)cc1)c1ccc(NCCc2ccc(F)cc2)c([N+](=O)[O-])c1 (stereo unspecified)	DAGLB inhibitor 39 | DAGLB inh conf 76
CCCC(=O)NC(c1cccs1)c1cc([N+](=O)[O-])c2cccnc2c1O (stereo unspecified)	DAGLB inhibitor 35 | DAGLB inh conf inactive
CC/C(=N\Nc1ccc([N+](=O)[O-])cc1[N+](=O)[O-])c1ccc(O)cc1	DAGLB inhibitor 39 | DAGLB inh conf 38
Cc1cccn2c(=O)nc(SCC(=O)NCc3ccc(F)cc3)nc12	none
CCOC(=O)/C(C#N)=C/C=C1\C=Cc2ccccc2N1CC	DAGLB inhibitor 37, HDAC3 inhib inconclusive | DAGLB inh conf 46
Nc1nc(-c2ccccc2)c(N=Nc2cccc3ccccc23)s1	DAGLB inhibitor 61 | DAGLB inh conf 66
COC(=O)c1ccccc1NC1=C/C(=N\S(=O)(=O)c2cccs2)c2ccccc2C1=O	DAGLB inhibitor 42! | DAGLB inh conf 55
COc1ccc(-c2csc3nc(-c4ccccc4OC)oc(=O)c23)cc1	DAGLB inhibitor 43 | DAGLB inh conf 41
O=C(NN1C(=O)/C(=C/c2ccc(O)c(O)c2)SC1=S)c1ccccc1	DAGLB inhibitor 39 | DAGLB inh conf inactive
NS(=O)(=O)c1ccc(N=Nc2c(O)ccc3ccccc23)cc1	DAGLB inhibitor 37 | DAGLB inh conf 47
COc1cc(Cl)c(C)cc1NC(=O)COC(=O)c1ccc(CN2CCCC2=O)cc1	none
CCc1nnc(NS(=O)(=O)c2ccc(Nc3ccc([N+](=O)[O-])c4nonc34)cc2)s1	DAGLB inhibitor 36 | DAGLB inh conf inactive
COc1ccc(NS(=O)(=O)c2c(C)cc(C)cc2C)cc1	none
CCOc1ccc(OCCNC2CCCC2)cc1	none
CCc1nnc(NS(=O)(=O)c2ccc(NS(=O)(=O)c3ccccc3[N+](=O)[O-])cc2)s1	none
Cc1ccc2cc(C3C(C#N)=C(N)Oc4c3ccc3cccnc43)c(=O)[nH]c2c1 (stereo unspecified)	DAGLB inhibitor 36 | DAGLB inh conf inactive
CC(=O)c1ccc(NC(=O)COC(=O)c2ccccc2N=Nc2ccc(N(C)C)cc2)cc1	DAGLB inhibitor 36 | DAGLB inh conf inactive
CSc1ccccc1CNC(=O)C1(C)CCCN1CC(C)C (stereo unspecified)	none (no result: DAGLB inhibitor, HDAC3 inhib, LANA-H2A inh)
Cc1ccc(NC(=O)CN(C)C(=O)CSc2ccccc2F)cc1	none
Cc1ccc(NS(=O)(=O)c2cc([N+](=O)[O-])ccc2NNC(=S)Nc2cccc(Cl)c2)c(C)c1	DAGLB inhibitor 44 | DAGLB inh conf 74
COc1cc(/C=C2/C(=O)NN(c3ccc(F)cc3)C2=O)cc(Cl)c1O	none
COc1cccc(CNC(=O)C(=O)N2CCC3(CC2)OCCN3S(=O)(=O)c2ccc(C)cc2)c1	none
CCC(=O)N1N=C(c2ccc(NS(=O)(=O)c3ccccc3)cc2)CC1c1ccco1 (stereo unspecified)	none
COc1cc(/C=C2\SC(=O)N(c3ccccc3Cl)C2=O)cc([N+](=O)[O-])c1O	DAGLB inhibitor 42 (no result: HDAC3 inhib, LANA-H2A inh) | DAGLB inh conf 38
O=C1c2cccc3c2C2(O)c4c1cccc4C(=O)c1cccc(c12)C3=O	none (no result: HDAC3 inhib, LANA-H2A inh)
Cc1ccc(C)c(OCCC(=O)OCC(=O)NCCc2ccc(S(N)(=O)=O)cc2)c1	none
Cc1ccc(NC(=S)N2CCC(O)CC2)c(C)c1	none
O=C1/C(=C/c2ccc(O)c(O)c2)SC(=S)N1Nc1ccccc1	DAGLB inhibitor 40 (no result: HDAC3 inhib, LANA-H2A inh) | DAGLB inh conf inactive
CCCCCC1(C)NC(=S)N(c2ccccc2)N1 (stereo unspecified)	none
CSc1nc(-c2ccco2)nn1C(=O)c1cccs1	HDAC3 inhib inconclusive
Cc1[nH]n2c(=O)cc(-c3ccc([N+](=O)[O-])cc3)nc2c1-c1ccccc1	DAGLB inhibitor 48 | DAGLB inh conf 42
O=C(NCc1cccnc1)c1sc2ccccc2c1Cl	none
O=[N+]([O-])c1ccc(N2CCN(c3ccccc3)CC2)cc1	DAGLB inhibitor 34 | DAGLB inh conf 82
COCCNC(=O)C1(C)CCCN(C(=O)c2cc(C)on2)C1 (stereo unspecified)	none (no result: DAGLB inhibitor, HDAC3 inhib, LANA-H2A inh)
Cn1cc(S(=O)(=O)N2CCCC2)cc1C(=O)N1CCN(c2ccccc2)CC1	none
c1cc(N2CCCCC2)nc(N2CCCCC2)n1	none (no result: HDAC3 inhib, LANA-H2A inh)
